Hits are enriched below; roughly 8.9% of the tested compounds scored in any of these assays.
ALDH1A1 block = blocks purified human ALDH1A1 activity; Purified ALDH1A1, NADH fluorescence, propionaldehyde substrate; AID 1030; P00352; Potency, µM (titrated, usually from 75.3 µM), for inactives: at the top dose activity, negative = inhibition, hits mostly inhibitors; actives 7.3% (n = 220,000); active means well fitted inhibition curve with a large enough effect, not every such curve was filed as active; inconclusive means small, poorly fitted or top-dose-only effect, or another doubt; inactive means no such curve, though single readings can be large or run the other way;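 further: potency means the concentration at half of the fitted maximal effect; plate controls were no enzyme wells and a reference inhibitor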
IMPase inh = membrane-permeable compound that blocks inositol monophosphatase; P97697; AID 901; 120,000 tested, under 10 active; inhibition (IP1 accumulation), % at 46.1 µM; CHO-M1 cells, IP1 accumulation, HTRF TR-FRET ratio; active means well fitted curve in the direction sought with a large enough effect in the signal ratio, not every such curve was filed as active; inconclusive means small, poorly fitted or top-dose-only effect, or a change in a side signal; inactive means no such curve, though single readings can be large or run the other way; the % refers to the signal ratio;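 further: cells stimulated with carbachol in lithium chloride buffer; plate controls were DMSO basal wells for no effect and reference inhibitor wells for full effect; higher means more IMPase inhibition seen as more IP1 and lower FRET ratio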
Target sequence (P97697 whole entry, looked up): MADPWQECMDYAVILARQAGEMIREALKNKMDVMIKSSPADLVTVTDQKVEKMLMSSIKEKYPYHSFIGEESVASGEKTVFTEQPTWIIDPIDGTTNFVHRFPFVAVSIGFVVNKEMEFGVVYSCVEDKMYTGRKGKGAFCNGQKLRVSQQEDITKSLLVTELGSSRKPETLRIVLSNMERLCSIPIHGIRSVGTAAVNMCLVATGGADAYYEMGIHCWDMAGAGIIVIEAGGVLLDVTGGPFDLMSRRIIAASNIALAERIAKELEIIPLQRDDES
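Seeded CHO-M1 cells were dosed with compound at up to 46 uM, stimulated with carbachol for 30 min, then lysed in IP-One detection reagents. Higher IP1 lowers the TR-FRET signal.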
IMPase Li inh = cell-permeable IMPase inhibitors with lithium potentiation; CHO-M1 cells, IP1 TR-FRET (IP-One), carbachol + lithium; Potency, µM (titrated, usually from 59.4 µM), for inactives: top-dose activity, negative = IMPase inhibition, actives largely listed as inhibitors; actives 0.35% (n = 210,000);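 further: IP1 builds up when IMPase is blocked and the TR-FRET signal falls; potency means the concentration at half of the fitted maximal effect; plate controls were basal vehicle for no effect and high inhibitor control for full effect; nearly all actives have a fitted effect of over 50% in size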
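Lithium-sensitised IP1 accumulation assay; M1-expressing CHO cells treated 30 min at 37C with compound. Competitive antibody detection by time-resolved FRET followed a 10 min room-temperature lysis step.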
ALOX12 inhib = blocks human 12-lipoxygenase activity. purified 12-hLO, xylenol orange hydroperoxide absorbance. AID 1452. Potency, µM (top dose mostly 57.1 µM), without a hit: top-dose activity change, negative = inhibition, hits mostly inhibitors. actives 0.12% (n = 150,000); further: potency means the concentration at half of the fitted maximal effect; nearly all actives have a fitted effect of over 55% in size
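Purified human 12hLO (150 nM final) was preincubated with compounds for 15 min at room temperature in 25 mM Hepes pH 7.0, 0.01% Triton X-100, then reacted with 40 uM arachidonic acid for 30 min. Hydroperoxide was detected with ferrous iron/xylenol orange.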
HPGD block = inhibitors of human 15-hydroxyprostaglandin dehydrogenase (HPGD) | Potency, µM, inactives show at the highest dose activity change, negative = inhibition, hits mostly inhibitors | P15428 | AID 894 | purified HPGD, NADH fluorescence kinetic, PGE2 substrate | actives 4.3% (n = 150,000); active means well fitted inhibition curve with a large enough effect, not every such curve was filed as active; inconclusive means small, poorly fitted or top-dose-only effect, or another doubt; inactive means no such curve, though single readings can be large or run the other way; further: potency means the concentration at half of the fitted maximal effect
Target sequence (P15428 whole entry, looked up): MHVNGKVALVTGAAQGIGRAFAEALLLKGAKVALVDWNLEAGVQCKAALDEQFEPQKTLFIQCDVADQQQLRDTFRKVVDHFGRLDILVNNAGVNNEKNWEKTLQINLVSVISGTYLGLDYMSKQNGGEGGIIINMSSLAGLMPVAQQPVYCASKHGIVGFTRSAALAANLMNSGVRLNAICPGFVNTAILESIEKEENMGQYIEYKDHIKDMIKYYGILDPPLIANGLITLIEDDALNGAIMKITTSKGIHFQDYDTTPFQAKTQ
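NADH formation kinetics: reaction with 30 uM PGE2 and 1 mM NAD+ (final), 20 nM enzyme, Tris-HCl pH 8 with Tween 20, after 15 min compound preincubation at room temperature. Fluorescence change, last versus first of five reads.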
NPSR antag = antagonists of human neuropeptide S receptor cAMP signaling | CHO-NPSR cells, cAMP TR-FRET, antagonist mode | Potency, µM (doses to about 38.3 µM), for inactives: top-dose activity change, negative = inhibition, most hits filed as inhibitors | actives 1% (n = 220,000) | AID 1461; further: potency means the concentration at half of the fitted maximal effect; nearly all actives have a fitted effect of over 50% in size
Active calls of the source: *; u = inconclusive; x = no result given; [ ] = dose if it differs, or a comment. Unless noted, the call rests on the fitted dose curve; in most records, active means well fitted curve in the direction sought with a large enough effect; inconclusive means small, poorly fitted or top-dose-only effect, or another doubt; inactive means no such curve, though single readings can be large; an effect the other way counts as inactive or inconclusive. Unless noted, on the % scale 0 is the no-effect control and ±100 the full control effect.

SMILES	ALDH1A1 block	IMPase inh	IMPase Li inh	ALOX12 inhib	HPGD block	NPSR antag
COc1ccccc1NC(=O)COC(=O)c1ccc([N+](=O)[O-])s1	10µM*	x	4%	x	x	1%
O=C(NC(=O)c1ccccc1O)c1ccc2c(c1)CCO2	x	x	x	x	x	-22%
CCOC(=O)c1ccc(N2NC(=O)/C(=C/c3ccc(OC(=O)c4ccco4)c(OC)c3)C2=O)cc1	u	x	10%	6%	13µM*	u
CCOc1ccc(CNC(=S)N/N=C\c2ccc([N+](=O)[O-])cc2)cc1	3.2µM*	0	14%[38.3 µM]	-19%	-23%	0%[46.1 µM]
O=C(O)C1CC=CCC1C(=O)Nc1cccc(F)c1 (stereo not drawn)	28µM*	8	20%[38.3 µM]	5%	-21%	-3%[46.1 µM]
CCOc1cccc(N2C(=O)CC(N3CCC(C(N)=O)(N4CCCCC4)CC3)C2=O)c1 (stereo not drawn)	25µM*	-1	-6%[38.3 µM]	0%	-13%	-3%[46.1 µM]
CCC(=O)c1ccc(N2CCCCCC2)c(F)c1	u	-3	36%[38.3 µM]	-1%	16µM*	-10%[46.1 µM]
CCc1ccccc1-n1c(SCC(=O)N2CCCC2)nc2[nH]ncc2c1=O	u	x	8%	x	x	12%
CCC(=O)NC(=S)Nc1cccc(C(C)=O)c1	8%	-2	13%[38.3 µM]	-4%	-15%	-5%[46.1 µM]
Cc1ccccc1-c1cc2c(nn1)-c1ccccc1C2=O	25µM*	8	21%[38.3 µM]	-21%	u	22%[46.1 µM]
O=S(=O)(c1ccccc1)c1nc(-c2cccc(Cl)c2)oc1N1CCOCC1	x	15	x	x	x	x
Cc1cc(C(=O)O)sc1C(N)C(=O)O (stereo not drawn)	-1%	x	-8%	9%	-11%	x
COc1cc2c(cc1OC)C(c1ccccc1O)N(C1CC(=O)N(c3ccccc3)C1=O)CC2 (stereo not drawn)	13µM*	-16	9%[38.3 µM]	-7%	-13%	-18%[46.1 µM]
Cc1ccc(C(=O)n2ncn(C)c2=S)cc1	6.3µM*	x	-1%	x	x	27%
COCC(C)NC(=O)c1cc(-c2ccc(OC)c(OC)c2)on1 (stereo not drawn)	10%	4[1.84 µM]	9%[38.3 µM]	-1%	-11%	-7%[46.1 µM]
Cc1occc1-c1nnc(SCCCC(=O)c2ccc(F)cc2)n1C	u	2	5%[38.3 µM]	11%	-14%	-11%[46.1 µM]
COc1ccc(/C=C/C(=O)NCCc2ccc(OC)c(OC)c2)cc1	4%	x	1%	-3%	-3%	9%
CC1(C)Cc2c(sc3[nH]c(=S)[nH]c(=O)c23)CO1	7.9µM*	x	1%	x	x	-12%
N#Cc1cccc(NC(=O)N2CCC3(CC2)CCN(C(=O)c2ccco2)CC3)c1	10µM*	x	6%	-3%	-9%	x
CN1CCN(C(=O)c2ccc(COc3ccc(Cl)cc3Cl)cc2)CC1	12%	7	11%[38.3 µM]	2%	2.8µM*	4%[46.1 µM]
Cc1ccc(S(=O)(=O)NCCc2ccc(S(N)(=O)=O)cc2)cc1	25µM*	3	0%[38.3 µM]	1%	-7%	-5%[46.1 µM]
CCCCOCC1CC(CC#CCN2CCCCC2)C(=O)O1 (stereo not drawn)	25µM*	x	15%	x	x	-24%
CSc1nc(-c2ccco2)nn1C(=O)c1ccccc1	-43%	10	20%[38.3 µM]	1%	14µM*	-7%[46.1 µM]
CCN(CC)c1ccc(/C=C2\CCC(/C=C(\C#N)C(=O)Nc3ccccc3F)=C2N2CCOCC2)cc1	u	6	19%	-2%	11µM*	-18%
S=c1[nH]nc(-c2ccc3ccccc3n2)n1-c1ccccc1	u	-2	-3%	1%	28µM*	-7%
CNC(=O)c1nc(C)n(-c2ccc([N+](=O)[O-])cc2)n1	-1%	x	0%	x	x	4%

Screening data (PubChem BioAssay)
